Source: PubChem BioAssay
Calls of active or inactive are those of the source. No rule for the calls is given here.

Test: inhibition of PAO1 biofilm formation – strain PAO1, LB-PBS medium, absorbance 600 nm, primary screen (AID 1176); also: test concentration not given here
Conditions: P. aeruginosa PAO1 growth/biofilm, A600, 12 h; higher = more signal

z-score, inactive:
C=C(COC)/C(=C/C[C@H](OC(C)=O)c1ccccc1OCCO)c1cc(C(=O)OC)ccc1OC -0.718, C=C(CCCC)/C(=C/C[C@H](OC(=O)c1ccncc1)c1cccc(OCCO)c1)c1cnc2ccccc2c1 0.236, C=C(COC)C(=O)CC[C@@H](OC(C)=O)c1ccccc1OCCO 0.166, COc1ccc(C(O)C2C=CC3C(=O)N(c4ccccc4)C(=O)C3N2Nc2ccc(C#N)cc2)cc1OCc1ccccc1 (stereo unspecified) 1.45, CCOC(=O)C1=CC[C@@H](c2ccc(OC)cc2)N(S(=O)(=O)c2ccc(C)cc2)[C@H]1c1ccc(C)cc1 -0.0601, C=C(CCCC)/C(=C/C[C@H](OC(C)=O)c1cccc(OCCO)c1)c1cnc2ccccc2c1 -0.693, CC(=O)OCC1C2CC[C@H]3C(OCc4ccc(F)cc4C(F)(F)F)OC[C@]4(C)[C@H]3C2=C(CN4C(=O)OC(C)(C)C)[C@H](C)C1COC(C)=O (stereo partly specified) 1.14, CC(C)(C)OC(=O)CC[C@]1(C(=O)NCC(O)CO)N=C(c2ccc(OCCCO)cc2)O[C@H]1c1ccccc1N=[N+]=[N-] (stereo partly specified) 0.948, COC(=O)[C@@]1(Cc2ccc(F)cc2)[C@H]2c3cc(C(=O)N(C)C)n(CCc4ccc(O)c(O)c4)c3C[C@H]2CN1C(=O)c1ccccc1 -0.154, CC[C@@H]1C=C(C(=O)O)[C@H](c2ccc(OC)cc2)N1S(=O)(=O)c1ccc(C)cc1 -0.281, COC(=O)[C@@]1(Cc2ccccc2)N=C(c2ccc(OCCCO)cc2)O[C@H]1c1ccccc1CN=[N+]=[N-] 2.45
